# Records with an inconclusive call do not appear. Activity calls are given as the source filed them. Calls come from the whole dose curve; as a rule, active = well fitted cell-killing curve with a large enough effect in the repeat runs; inconclusive = weak or mixed curves, or effect the other way; inactive = no such curve, though single readings can be large or run the other way. Positions of bridges follow the written chain, without caps; N, C: chain ends. Non-standard residues stand in square brackets, D forms with d. Residues, ends and D or L forms follow the SMILES beside them. hArg = N=C(N)NCCCC[C@H](N)C(=O)O; Mpa = O=C(O)CCS
# Experiment: qHTS assay to identify small molecule agonists of the farnesoid-X-receptor (FXR) signaling pathway - cell viability counter screen (AID 743218); note: nearly all actives have a fitted effect of over 45% in size
# Details: FXR-bla HEK293T viability, CellTiter-Glo luminescence, 16 h; series mostly up to 62.6 µM; viability change, negative = cytotoxic: at the top concentration
# Description: U.S. Tox21 Program National Center for Advancing Translational Sciences [NCATS] NIH Chemical Genomics Center [NCGC] U.S. Environmental Protection Agency [EPA] National Institutes of Environmental Health Sciences [NIEHS] National Toxicology Program [NTP] U.S. Food and Drug Administration [FDA] Tox21 Assay Overview: The farnesoid-X-receptor (FXR), a nuclear hormone receptor, is highly expressed in liver, intestine, kidney and adrenal cortex. Natural ligands of FXR are the bile acids (Cholic acid, Chenodeoxy cholic acid etc). FXR is an important regulator of diverse metabolic pathways, including the bile acid homeostasis, lipid and glucose metabolisms. FXR regulates the expression of target genes by binding either as a monomer or as a heterodimer with the retinoid X receptor (RXR). Numerous studies have reported that FXR exerts protective function during cholestasis, diabetes, liver regeneration, and cancer. To identify compounds that activate FXR signaling, GeneBLAzer FXR-UAS-bla HEK 293T cell line (Invitrogen, Carlsbad, CA) containing a beta-lactamase reporter gene under the control of a UAS response element was used to screen the Tox21 10K compound library. The cytotoxicity of the Tox21 compound library against the FXR-bla cell line was tested in parallel by measuring the cell viability using CellTiter-Glo assay in the same wells.
# Tox21 Assay Protocol Summary: FXR-bla cells were dispensed at 5000 cells/5uL/well in 1536-well black wall/clear bottom plates using a Multidrop Combi (Thermo Fisher Scientific, Waltham, MA) dispenser. After the assay plates were incubated at 37 C and 5% CO2 for 5 h, 23 nL of compounds dissolved in DMSO, positive controls or DMSO only was transferred to the assay plate by a Pintool station (Kalypsys, San Diego, CA). The assay plates were incubated at 37C for 16 h. After 1 uL of LiveBLAzerTM B/G FRET substrate was added using a Bioraptr Flying Reagent Dispenser (FRD) workstation (Beckman Coulter, Indianapolis, IN), the plates were incubated at room temperature for 2 h, and fluorescence intensity was measured by an Envision plate reader (PerkinElmer, Shelton, CT). For cell viability readout that measures cytotoxicity, 4uL/well of CellTiter-Glo reagent was added into the assay plates using a Bioraptr FRD. After 30 min incubation at room temperature, the luminescence intensity in the plates was measured using a ViewLux plate reader (PerkinElmer).
# % is set by controls: 0 for no effect and ±100 for the full control effect.
row,Structure (SMILES),"viability change, negative = cytotoxic"
1,CC(C)NC(=O)c1ccc(C=O)cc1,4.13% (inactive)
2,CN(C)CC/C=C1/c2ccccc2COc2ccc(CC(=O)O)cc21,-3.5% (inactive)
3,COS(=O)(=O)O,22.4% (inactive)
4,CSc1cnccn1,-5.69% (inactive)
5,COc1cc2c(cc1OC)CN(C(=O)[C@H](C)N[C@@H](CCc1ccccc1)C(=O)O)[C@H](C(=O)O)C2,26.9% (inactive)
6,CCOc1cccc(N)c1,6.76% (inactive)
7,CC(C)c1ccc(C=O)cc1,-2.74% (inactive)
8,CC(=O)C(C)O (stereo not given),-3.48% (inactive)
9,CCC(C)OC(C)CC (stereo not given),-7.51% [at 81.1 µM] (inactive)
10,CC(C)Cn1cnc2c1c(=O)n(C)c(=O)n2C,18.9% (inactive)
11,C=C(C)[C@@H]1CC=C(C)CC1,-12.5% (inactive)
12,COC(=O)c1ccccc1C(=O)O,26.9% (inactive)
13,Cc1ccc(C(C)NC(=O)[C@@H](NC(=O)OC(C)C)C(C)C)cc1 (stereo not given in full),2.12% (inactive)
14,CC(C)C[C@@H]1[C@H](c2ccccc2)OC(=O)N1CCCN1CCCCCC1,-7.86% (inactive)
15,O/N=C/C=N/O,-4.46% (inactive)
16,C=CCN1C[C@H](C(=O)N(CCCN(C)C)C(=O)NCC)C[C@@H]2c3cccc4[nH]cc(c34)C[C@H]21,2.18% (inactive)
17,C/C=C(\C)C(C)=O,6.08% (inactive)
18,C=CC(=O)OCC1CCCO1 (stereo not given),-0.198% (inactive)
19,CC(=O)Nc1ccc(OC(=O)c2ccccc2OC(C)=O)cc1,6.18% (inactive)
20,O=C(Cl)c1ccccc1[N+](=O)[O-],-1.31% [at 81.1 µM] (inactive)

row,Structure (SMILES),"viability change, negative = cytotoxic"
1,CO[C@@]1(NC(=O)Cc2cccs2)C(=O)N2C(C(=O)O)=C(COC(N)=O)CS[C@@H]21,0.468% (inactive)
2,O=NN(CCCl)C(=O)NC1CCCCC1,-1.5% (inactive)
3,CN(C)C(C)(C)CO,4.47% (inactive)
4,O=C(NCN1CCOCC1)c1cnccn1,16.3% (inactive)
5,CCN(CC)CCN,15.9% (inactive)
6,CC(C)OC(=O)CCC(=O)OC(C)C,6.5% (inactive)
7,COc1c2occc2c(OC)c2c(=O)cc(C)oc12,-8.51% (inactive)
8,CC12CCC(C1)C(C)(C)C2O (stereo not given),3.81% (inactive)
9,CC(Oc1cc(Cl)ccc1Cl)C(=O)O (stereo not given),-18.3% (inactive)
10,CCNC(=O)NCc1cccc(Cl)c1,-4.52% (inactive)
11,COc1nc(N)nc2nc[nH]c12,-7.19% (inactive)
12,NC(=O)[C@@H]1CSSCCC(=O)N[C@@H](CCCCN=C(N)N)C(=O)NCC(=O)N[C@@H](CC(=O)O)C(=O)N[C@@H](Cc2c[nH]c3ccccc23)C(=O)N2CCC[C@H]2C(=O)N1 ([Mpa][hArg]GDWPC-NH2; disulfide 1-7),-23.1% (inactive)
13,CCCCCC/C=C/C(=O)OC,4.95% (inactive)
14,CCC(=O)c1c(O)cc(O)cc1O,-6.28% (inactive)
15,NCCOCCN,-7.75% (inactive)
16,CC(C)OC(=O)OCOP(=O)(CO[C@H](C)Cn1cnc2c(N)ncnc21)OCOC(=O)OC(C)C,1.4% (inactive)
17,O=C1OCCO1,14.9% [at 81.1 µM] (inactive)
18,C[C@@H](O)C(=O)O,-1.58% [at 81.1 µM] (inactive)
19,CCCCCCCCCCCCCCCCCCOCCO,1.99% [at 29.1 µM] (inactive)
20,Cc1c(Cl)cccc1Cl,-9.55% (inactive)

# Reference: PubChem BioAssay (Tox21)
